Source: PubChem BioAssay (EPA / NIEHS)
The source made the active and inactive calls. The calls were made as follows: active = hit-call score of the fitted dose curve at least 0.9, where 1 is the maximum; inactive = score below 0.9.

Experiments:
[1] = read-out: TIMP metallopeptidase inhibitor 1 (TIMP1), TIMP1 (gene 7076); assay: BSK_hDFCGF_TIMP1: BioMAP Diversity Plus: hDFCGF Assay for TIMP metallopeptidase inhibitor 1 (TIMP1) Biomarker Activity (AID 2283062); details: primary human foreskin fibroblasts; actives raise or lower the signal
Outline: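 TIMP-1 measured by ELISA 24 h after chemical dosing of primary human skin fibroblasts, with gain or loss fitted relative to DMSO. Parallel SRB staining (560 nm) monitored overt cytotoxicity.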

[2] = read-out: Monokine induced gamma interferon (MIG), CXCL9 (gene 4283); assay: BSK_hDFCGF_MIG: BioMAP Diversity Plus: hDFCGF Assay for Monokine induced gamma interferon (MIG) Biomarker Activity (AID 2283063); details: primary human foreskin fibroblasts; actives raise or lower the signal
Outline: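 Human primary foreskin fibroblasts in the hDFCGF system, exposed to test chemical for 24 h; MIG measured by ELISA. Bidirectional curve fitting against DMSO negative control as activity baseline.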

[3] = read-out: Matrix Metallopeptidase 1 (MMP1), MMP1 (gene 4312); assay: BSK_hDFCGF_MMP1: BioMAP Diversity Plus: hDFCGF Assay for Matrix Metallopeptidase 1 (MMP1) Biomarker Activity (AID 2283064); details: primary human foreskin fibroblasts; actives raise or lower the signal
Outline: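 ELISA read-out of MMP1 from human foreskin fibroblasts (primary skin cells), 24 h post-dose. Gain or loss of signal was fitted bidirectionally versus DMSO negative control; cytotoxicity was checked by SRB in parallel cultures.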

[4] = read-out: Vascular cell adhesion molecule 1 (VCAM1), VCAM1 (gene 7412); assay: BSK_hDFCGF_VCAM1: BioMAP Diversity Plus: hDFCGF Assay for Vascular cell adhesion molecule 1 (VCAM1) Biomarker Activity (AID 2283065); details: primary human foreskin fibroblasts; actives raise or lower the signal
Outline: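 ELISA readout of VCAM-1 on human dermal fibroblast primary cultures, 24 h after chemical exposure. Gain or loss of signal fitted in both directions against DMSO baseline.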

[5] = read-out: Plasminogen activator inhibitor-1 (PAI1), SERPINE1 (gene 5054); assay: BSK_hDFCGF_PAI1: BioMAP Diversity Plus: hDFCGF Assay for Plasminogen activator inhibitor-1 (PAI1) Biomarker Activity (AID 2283066); details: primary human foreskin fibroblasts; actives raise or lower the signal
Outline: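 Fibroblasts from human foreskin were treated with test chemical. After 24 h, PAI-1 was measured by ELISA. Activity was fitted in both directions relative to DMSO.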

[6] = read-out: Intercellular Adhesion Molecule 1 (ICAM1), ICAM1 (gene 3383); assay: BSK_KF3CT_ICAM1: BioMAP Diversity Plus: KF3CT Assay for Intercellular Adhesion Molecule 1 (ICAM1) Biomarker Activity (AID 2283067); details: primary human keratinocytes with fibroblasts; actives raise or lower the signal
Outline: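 Cell-surface ICAM-1 was measured by ELISA 24 h after dosing primary human skin keratinocytes co-cultured with fibroblasts. Parallel SRB staining tracked overt cytotoxicity. Gain or loss of signal was fitted relative to DMSO.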

[7] = read-out: Interferon-gamma inducible Protein 10 (IP10), CXCL10 (gene 3627); assay: BSK_KF3CT_IP10: BioMAP Diversity Plus: KF3CT Assay for Interferon-gamma inducible Protein 10 (IP10) Biomarker Activity (AID 2283068); details: primary human keratinocytes with fibroblasts; actives raise or lower the signal
Outline: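 Human keratinocyte plus foreskin fibroblast primary co-culture exposed to test chemical for 24 h; IP-10 measured by ELISA. Concentration-response fitted bidirectionally against DMSO control as baseline.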

[8] = BSK_KF3CT_SRB: Viability Assessment in the BioMAP Diversity Plus: KF3CT Assay (AID 2283069); details: primary human keratinocytes with fibroblasts;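 also: total protein by sulforhodamine B staining as a cytotoxicity measure; read 24 h after compound addition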
Outline: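 SRB read-out at 560 nm (0.1% stain, TCA-fixed cells) gauges overt cytotoxicity in a human skin keratinocyte–fibroblast co-culture 24 h post-dosing. Signal change was fitted bidirectionally relative to DMSO control.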

[9] = read-out: TIMP metallopeptidase inhibitor 2 (TIMP2), TIMP2 (gene 7077); assay: BSK_KF3CT_TIMP2: BioMAP Diversity Plus: KF3CT Assay for TIMP metallopeptidase inhibitor 2 (TIMP2) Biomarker Activity (AID 2283071); details: primary human keratinocytes with fibroblasts; actives raise or lower the signal
Outline: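 Chemicals were dosed onto human skin primary co-cultures of keratinocytes and foreskin fibroblasts, and TIMP-2 was measured by ELISA after 24 hours. Activity in either direction was fitted relative to DMSO.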

[10] = read-out: Transforming growth factor beta 1 (TGFb1), TGFB1 (gene 7040); assay: BSK_KF3CT_TGFb1: BioMAP Diversity Plus: KF3CT Assay for Transforming growth factor beta 1 (TGFb1) Biomarker Activity (AID 2283072); details: primary human keratinocytes with fibroblasts; actives raise or lower the signal
Outline: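 KF3CT co-culture (keratinocytes + fibroblasts), 24 h exposure → TGF-b1 ELISA → bidirectional fit, DMSO = baseline. Parallel SRB total-protein staining (0.1% SRB, 10% TCA fixation, 560 nm) for cytotoxicity.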

[11] = read-out: C-C motif chemokine 2 (Homo sapiens) (UniProt P13500); assay: BSK_KF3CT_MCP1: BioMAP Diversity Plus: KF3CT Assay for Monocyte Chemoattractant Protein 1 (MCP1/CCL2) Biomarker Activity (AID 2283073); details: primary human keratinocytes with fibroblasts; actives raise or lower the signal
Outline: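 ELISA read-out of MCP-1, 24 h post-dose, in primary human skin keratinocytes co-cultured with fibroblasts. Parallel SRB staining monitors cytotoxicity; changes fitted both directions relative to DMSO.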

[12] = read-out: Matrix Metallopeptidase 9 (MMP9), MMP9 (gene 4318); assay: BSK_KF3CT_MMP9: BioMAP Diversity Plus: KF3CT Assay for Matrix Metallopeptidase 9 (MMP9) Biomarker Activity (AID 2283074); details: primary human keratinocytes with fibroblasts; actives raise or lower the signal
Outline: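 ELISA read-out of MMP-9 at 24 h post-dosing in a co-culture of human skin keratinocytes and foreskin fibroblasts. Gain or loss of signal was fitted in both directions against DMSO.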

[13] = read-out: urokinase plasminogen activator (uPA), PLAU (gene 5328); assay: BSK_KF3CT_uPA: BioMAP Diversity Plus: KF3CT Assay for urokinase plasminogen activator (uPA) Biomarker Activity (AID 2283075); details: primary human keratinocytes with fibroblasts; actives raise or lower the signal
Outline: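 Skin co-culture (keratinocytes + foreskin fibroblasts), human primary; 24 h post-dose; uPA by ELISA; gain/loss fit vs DMSO baseline.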

[14] = read-out: CD40, CD40 (gene 958); assay: BSK_LPS_CD40: BioMAP Diversity Plus: LPS Assay for CD40 Biomarker Activity (AID 2283076); details: primary human HUVEC with PBMC; actives raise or lower the signal
Outline: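 In the LPS system of human endothelial cells with peripheral blood mononuclear cells, CD40 levels were read by ELISA 24 h post-treatment. Signal changes in either direction were fitted against the DMSO baseline, with parallel SRB protein staining.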

[15] = read-out: E-selectin (Homo sapiens) (UniProt P16581); assay: BSK_LPS_Eselectin: BioMAP Diversity Plus: LPS Assay for Eselectin Biomarker Activity (AID 2283077); details: primary human HUVEC with PBMC; actives raise or lower the signal
Outline: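 E-selectin ELISA on LPS-stimulated endothelial cell/PBMC co-cultures, read 24 h post-treatment; gains and losses fitted against DMSO. Parallel SRB staining (0.1% SRB after 10% TCA fixation, 560 nm) flags overt cytotoxicity.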

[16] = read-out: Interleukin-8 (IL8), CXCL8 (gene 3576); assay: BSK_LPS_IL8: BioMAP Diversity Plus: LPS Assay for Interleukin-8 (IL8) Biomarker Activity (AID 2283078); details: primary human HUVEC with PBMC; actives raise or lower the signal
Outline: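 ELISA read-out of IL-8 after 24 h chemical treatment of LPS-activated endothelial/PBMC human primary co-cultures. Changes either up or down relative to DMSO; overt cytotoxicity checked by sulforhodamine B staining in parallel wells.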

[17] = BSK_LPS_SRB: Viability Assessment in the BioMAP Diversity Plus: LPS Assay (AID 2283079); details: primary human HUVEC with PBMC;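 also: total protein by sulforhodamine B absorbance as a cytotoxicity measure; measured one day after compound addition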
Outline: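 SRB viability endpoint: cells fixed with 10% TCA, stained with 0.1% SRB, read at 560 nm, 24 h post-dose. HUVEC/PBMC co-culture; signal change in either direction scored relative to DMSO.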

[18] = read-out: Interleukin-1 alpha (IL1a), IL1A (gene 3552); assay: BSK_LPS_IL1a: BioMAP Diversity Plus: LPS Assay for Interleukin-1 alpha (IL1a) Biomarker Activity (AID 2283080); details: primary human HUVEC with PBMC; actives raise or lower the signal
Outline: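 Readout is IL-1a level by ELISA, 24 h post-dose, fitted as gain or loss relative to DMSO. System: LPS-activated human primary co-culture of vascular endothelium and peripheral blood mononuclear cells, with parallel SRB total-protein cytotoxicity.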

[19] = read-out: Monocyte Chemoattractant Protein-1 (MCP1), CCL2 (gene 6347); assay: BSK_LPS_MCP1: BioMAP Diversity Plus: LPS Assay for Monocyte Chemoattractant Protein-1 (MCP1) Biomarker Activity (AID 2283081); details: primary human HUVEC with PBMC; actives raise or lower the signal
Outline: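 Secreted MCP-1 read by ELISA at 24 h post-dosing in an LPS-activated co-culture of endothelial cells with peripheral blood mononuclear cells. Fits run in both directions, DMSO as baseline; parallel SRB staining tracks overt cytotoxicity.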

[20] = read-out: Interleukin-1 alpha (IL1a), IL1A (gene 3552); assay: BSK_KF3CT_IL1a: BioMAP Diversity Plus: KF3CT Assay for Interleukin-1 alpha (IL1a) Biomarker Activity (AID 2283070); details: primary human keratinocytes with fibroblasts; actives raise or lower the signal
Outline: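 Primary skin co-culture (keratinocytes, foreskin fibroblasts), 24 h exposure; ELISA for IL-1a; bidirectional curve fit vs DMSO.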

Measured: outcome

E-selectin (Homo sapiens), sequence (P16581 whole entry, looked up): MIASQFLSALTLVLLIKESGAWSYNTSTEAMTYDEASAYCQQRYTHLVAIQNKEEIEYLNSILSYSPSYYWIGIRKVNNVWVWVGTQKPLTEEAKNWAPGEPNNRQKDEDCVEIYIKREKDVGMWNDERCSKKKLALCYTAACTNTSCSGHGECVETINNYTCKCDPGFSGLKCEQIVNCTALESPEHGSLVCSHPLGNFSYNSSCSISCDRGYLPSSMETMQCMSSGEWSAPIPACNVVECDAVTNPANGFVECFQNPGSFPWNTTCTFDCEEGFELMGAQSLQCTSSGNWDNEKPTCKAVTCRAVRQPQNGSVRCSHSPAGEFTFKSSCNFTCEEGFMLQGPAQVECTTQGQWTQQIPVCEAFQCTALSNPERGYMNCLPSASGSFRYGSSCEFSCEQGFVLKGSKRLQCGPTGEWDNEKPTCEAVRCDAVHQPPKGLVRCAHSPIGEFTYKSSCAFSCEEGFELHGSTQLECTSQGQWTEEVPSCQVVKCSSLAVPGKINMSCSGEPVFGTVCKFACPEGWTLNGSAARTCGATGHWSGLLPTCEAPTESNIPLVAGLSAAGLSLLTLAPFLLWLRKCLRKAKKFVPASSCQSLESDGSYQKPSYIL

NC=O
not listed: [20]
inactive: all other assays above

Cc1cc(SC2=C(O)C[C@@](CCc3ccc(N)cc3)(C(C)C)OC2=O)c(C(C)(C)C)cc1CO
not listed: [9]
inactive: all other assays above

Cc1cc(Cc2ccc(N)c(C)c2)ccc1N
not listed: [9]
inactive: all other assays above
